We go through 22 compounds from PubChem BioAssay (NCATS).

Values joined by “and” are separate entries in the source; they are usually repeats but may differ in a detail not shown here. Identical values can stand only once. Results filed as inconclusive are left out. Unmarked numbers belong to inactive results. Active and inactive are the calls of the source. Unless noted, calls follow the shape of the dose curve; as a rule, active = well fitted curve in the direction sought with a large enough effect; inconclusive = small, poorly fitted or top-dose-only effect, or another doubt; inactive = no such curve, though single readings can be large; an effect the other way counts as inactive or inconclusive.

For one assay, the system named is 3D7. Nature of the assay: qHTS profiling for inhibitors of Plasmodium falciparum proliferation (AID 504749). Also: nearly all actives have a fitted effect of over 60% in size. Also: potency is read from the fitted curve at half-maximal effect. Particulars: P. falciparum in erythrocytes, SYBR Green DNA, 72 h; series mostly up to 28.7 µM. The gist of the method:
(§1)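 Parasite proliferation within erythrocytes, 72 h exposure. Endpoint: SYBR Green I fluorescence after overnight lysis at room temperature. Controls: 0.29 uM artemisinin, DMSO.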

The subject of another assay is AS120. The description is as above. The following applies: P. falciparum in erythrocytes, SYBR Green DNA, 72 h; series mostly up to 28.7 µM. In short, it runs like this:
as §1

The next assay deals with ATS95. The description is as above. The following applies: P. falciparum in erythrocytes, SYBR Green DNA, 72 h; series mostly up to 28.7 µM. The gist of the method:
as §1

The next assay has as its system CP185. The assay is described as above. The following applies: P. falciparum in erythrocytes, SYBR Green DNA, 72 h; series mostly up to 28.7 µM. The gist of the method: as §1
In a further assay the test system is CP192. The assay is described as above. Particulars: P. falciparum in erythrocytes, SYBR Green DNA, 72 h; series mostly up to 28.7 µM. In short, it runs like this:
as §1

For a further assay, the system named is CP211. Described as above. The following applies: P. falciparum in erythrocytes, SYBR Green DNA, 72 h; series mostly up to 28.7 µM. The gist of the method:
as §1

In another assay the test system is CP217. The description is as above. Particulars: P. falciparum in erythrocytes, SYBR Green DNA, 72 h; series mostly up to 28.7 µM. The gist of the method:
as §1

The subject of a further assay is CP238. The assay is described as above. The following applies: P. falciparum in erythrocytes, SYBR Green DNA, 72 h; series mostly up to 28.7 µM. The gist of the method: as §1
In another assay the test system is CP247. The description is as above. Particulars: P. falciparum in erythrocytes, SYBR Green DNA, 72 h; series mostly up to 28.7 µM. In short, it runs like this:
as §1

In a further assay the test system is CP250. The assay is described as above. Particulars: P. falciparum in erythrocytes, SYBR Green DNA, 72 h; series mostly up to 12.8 µM. In short, it runs like this:
as §1

In the next assay the test system is CP252. The assay is described as above. The following applies: P. falciparum in erythrocytes, SYBR Green DNA, 72 h; series mostly up to 12.8 µM. The gist of the method:
as §1

For a further assay, the system named is CP256. The assay is described as above. The following applies: P. falciparum in erythrocytes, SYBR Green DNA, 72 h; series mostly up to 28.7 µM. The gist of the method:
as §1

Another assay deals with CP262. Described as above. Particulars: P. falciparum in erythrocytes, SYBR Green DNA, 72 h; series mostly up to 28.7 µM. In short, it runs like this:
as §1

Another assay concerns CP286. Described as above. Particulars: P. falciparum in erythrocytes, SYBR Green DNA, 72 h; series mostly up to 28.7 µM. The gist of the method: as §1
In the next assay the test system is ECU. Described as above. The following applies: P. falciparum in erythrocytes, SYBR Green DNA, 72 h; series mostly up to 28.7 µM. The gist of the method: as §1
A further assay concerns HB3. The assay is described as above. The following applies: P. falciparum in erythrocytes, SYBR Green DNA, 72 h; series mostly up to 28.7 µM. In short, it runs like this: as §1
The test system of a further assay is N140. Described as above. The following applies: P. falciparum in erythrocytes, SYBR Green DNA, 72 h; series mostly up to 28.7 µM. In short, it runs like this:
as §1

The test system of a further assay is P94_40. Described as above. The following applies: P. falciparum in erythrocytes, SYBR Green DNA, 72 h; series mostly up to 28.7 µM. In short, it runs like this:
as §1

The subject of the next assay is TAB109. Described as above. Particulars: P. falciparum in erythrocytes, SYBR Green DNA, 72 h; series mostly up to 12.8 µM. In short, it runs like this: as §1
A short description of assay [1]: qHTS assay for small molecule agonists of the antioxidant response element (ARE) signaling pathway measured by Nrf2-dependant transcriptional activity - cell viability counter screen (AID 720653; active = well fitted curve in the direction sought with a large enough effect in the repeat runs; an effect the other way counts as inactive or inconclusive; also: % is scaled to controls: 0 for no effect and ±100 for the full control effect). The following applies: ARE-bla HepG2 viability, CellTiter-Glo ATP luminescence, 16 h; active compounds read low. The gist of the method: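 ARE-bla HepG2 cells (2,000/well) rested 5 hrs at 37C/5% CO2, then exposed to compounds in DMSO for 16 hrs. Viability was read in the same wells as intracellular ATP by luminescence, 30 min at room temperature after reagent addition.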

As to `COc1cc2c(cc1OC)[C@@]13CCN4CC5=CCOC6CC(=O)N2C1[C@H]6[C@@H]5C[C@@H]43` (stereo not given in full), the Potency result in the assay on 3D7, with AS120, in the assay on ATS95, in the assay on CP185, in the assay with CP192 and in the assay with CP211 was “inactive” in each case. The Potency result with CP217, in the assay with CP238, with CP247, with CP250, in the assay with CP252 and in the assay with CP256 was “inactive” throughout. Further, the Potency entry in the assay with CP262, in the assay on CP286, in the assay on ECU, in the assay with HB3, with N140 and with P94_40 was “inactive” each time. In addition, the Potency result in the assay on TAB109 is “inactive”.
As to `O=c1ccc2cc(O[C@H]3O[C@@H](CO)[C@@H](O)[C@@H](O)[C@@H]3O)c(O)cc2o1`, the Potency entry in the assay on AS120, with ATS95, in the assay on CP185, in the assay with CP192, with CP211 and in the assay with CP217 was “inactive” in each case. Further, the Potency result in the assay on CP238, in the assay with CP247, in the assay with CP250, in the assay with CP252, with CP256 and in the assay with CP262 was “inactive” throughout. Further, the Potency entry in the assay with CP286, in the assay with ECU, with HB3, in the assay on N140, with P94_40 and in the assay with TAB109 was “inactive” in each case.
As for `C=CC1CN2CCC1CC2C(OC(=O)OCC)c1ccnc2ccc(OC)cc12` (stereo not given), the Potency in the assay with 3D7 is 2.51 µM (active); in the assay on AS120 it was 7.94 µM (active); in the assay with ATS95, 3.98 µM (active); in the assay with CP185, 8.91 µM (active); in the assay on CP192, 6.75 µM (active); in the assay with CP211, 15.1 µM (active). Besides, the Potency with CP217 was 7.94 µM (active); with CP238, 8.91 µM (active); in the assay on CP247, 7.94 µM (active); in the assay on CP250, 12.6 µM (active); with CP252 it was 8.91 µM (active); in the assay on CP256 it was 11.2 µM (active). In addition, the Potency in the assay on CP262 was 6.01 µM (active); in the assay with CP286, 5.01 µM (active); in the assay on ECU, 3.98 µM (active); with HB3, 6.31 µM (active); in the assay on N140, 11.2 µM (active); in the assay on P94_40 it was 3.55 µM (active). The Potency with TAB109 was 4.47 µM (active).
For `CNC(=O)CSP(=S)(OC)OC`, in [1], the max response was -1.41% and -0.459%.
Consider `COc1cc(N)c(Cl)cc1C(=O)N[C@@H]1CN2CCC1CC2`, for which the Potency entry with 3D7, with AS120, with ATS95, with CP185, in the assay with CP192 and in the assay with CP211 was “inactive” in each case. Further, the Potency result in the assay on CP217, with CP238, in the assay on CP247, in the assay with CP250, with CP252 and with CP256 was “inactive” in each case. Further, the Potency result with CP262, in the assay with CP286, in the assay on ECU, with HB3, in the assay with N140 and in the assay on P94_40 was “inactive” in each case. Further, the Potency result in the assay on TAB109 is “inactive”.
As for `O=C1C=C2C=CC3C[C@@]2(O1)C1CCCCN31` (stereo not given in full), the Potency in the assay with 3D7 was 12.6 µM (active); in the assay with AS120 it was 10 µM (active); in the assay on ATS95, 10 µM (active); in the assay on CP211, 13.5 µM (active); in the assay on CP217, 8.91 µM (active); with CP238 it was 11.2 µM (active). Also, the Potency is 11.2 µM (active) in the assay with CP247; 12.6 µM (active) with CP250; 11.2 µM (active) with CP252; 11.2 µM (active) in the assay with CP256; 13.5 µM (active) in the assay on CP262; 11.2 µM (active) with CP286. Also, the Potency in the assay on ECU is 11.2 µM (active); with HB3 it was 11.2 µM (active); in the assay with N140, 12.6 µM (active); in the assay on P94_40 it was 8.91 µM (active); in the assay on TAB109, 5.01 µM (active).
Regarding `CCCCCCCCCc1ccc(O)cc1`, in assay [1], the max response is -6.51% and -5.9%.
On the same count and under the same terms, the same measure for `N#Cc1c(Cl)cccc1Cl`: 0.251%.
Consider `CCC(C)C1O[C@]2(C=CC1C)CC1CC(C/C=C(\C)[C@H](OC3CC(OC)C(O[C@H]4CC(OC)[C@@H](O)C(C)O4)C(C)O3)[C@@H](C)/C=C/C=C3\COC4C(O)C(C)=C[C@H](C(=O)O1)[C@@]34O)O2` (stereo not given in full), for which the Potency with 3D7 was 11.2 µM (active); in the assay with AS120, 10 µM (active); with ATS95, 10 µM (active); with CP185 it was 11.2 µM (active); in the assay on CP192 it was 19 µM (active); with CP211, 12 µM (active). Further, the Potency in the assay on CP217 was 10 µM (active); with CP247, 8.91 µM (active); in the assay with CP250, 11.2 µM (active); in the assay with CP252 it was 11.2 µM (active); in the assay on CP256, 6.31 µM (active); in the assay on ECU it was 8.91 µM (active). For the same compound, the values for the Potency with N140, in the assay with P94_40 and in the assay on TAB109 were 10 µM (active), 10 µM (active) and 8.91 µM (active), respectively. Further, in the assay with CP262, the Potency entry was “inactive”.
For the compound `CC([C@H](O)c1ccccc1)N(C)C` (stereo not given in full), the Potency result in the assay with 3D7, in the assay on AS120, in the assay on ATS95, in the assay with CP185, in the assay with CP192 and in the assay with CP211 was “inactive” throughout. In addition, the Potency entry with CP217, in the assay with CP238, in the assay on CP247, in the assay on CP250, in the assay with CP252 and in the assay on CP256 was “inactive” throughout. Also, the Potency entry in the assay with CP262, with CP286, with ECU, in the assay with HB3, with N140 and with P94_40 was “inactive” throughout. For the same compound, the Potency entry with TAB109 was “inactive”.
Turning to `CNC(C)[C@@H](O)c1ccccc1` (stereo not given in full), the Potency entry with 3D7, in the assay with AS120, with ATS95, in the assay with CP185, with CP192 and in the assay with CP211 was “inactive” in each case. Further, the Potency result in the assay on CP217, in the assay on CP238, with CP247, in the assay on CP250, with CP252 and in the assay on CP256 was “inactive” in each case. For the same compound, the Potency entry in the assay with CP262, with CP286, in the assay with ECU, in the assay on HB3, with N140 and in the assay on P94_40 was “inactive” throughout. Moreover, in the assay with TAB109, the Potency entry is “inactive”.
Regarding `CNC(=O)Oc1cccc2c1OC(C)(C)O2`, the max response in assay [1] was -5.36%.
Same read-out and setting: the same measure for `CCCCSP(=O)(SCCCC)SCCCC`: 12.3%; for `O=C(O)COc1cc(Cl)c(Cl)cc1Cl`: -9.62%.
Still for that read-out and setting: in the case of `CC(C)OC(=O)Nc1cccc(Cl)c1` it was -10.2%; in that of `CCC(=O)Nc1ccc(Cl)c(Cl)c1`, -7.64%.
The same measure, in the same setting: the same measure for `CC(C)N1C(=O)c2ccccc2NS1(=O)=O`: 7.65%.
On to `CCc1cccc(C)c1N(C(=O)CCl)C(C)COC` (stereo not given), for which the max response in [1] was -0.37%.
Still for that read-out and setting: the same measure for `COP(N)(=O)SC` (stereo not given): 9.18% and -6.05%.
Still for that read-out and setting: in the case of `COc1nc(NC(C)C)nc(NC(C)C)n1` it was 5.54%.
With `CC(C)Nc1nc(Cl)nc(NC(C)C)n1`, the max response in assay [1] was -2.76%.
Still for that read-out and setting: the same measure for `CC(C)(C)C(=O)C(Oc1ccc(Cl)cc1)n1cncn1` (stereo not given): 5.28% and -3.18%.
